Compounds with a hit are over-represented: about 19% of the library has one in this group of screens.
HT1080 IDH1KD tx = toxicity to HT-1080 IDH1 knockdown cells (counter line). HT-1080 IDH1 knockdown viability, ATP luminescence, 48 h. Potency, µM (top dose mostly 46.1 µM), for the others: top-dose activity, negative = toxicity, actives largely listed as cytotoxic. actives 2% (n = 360,000). AID 686971;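 also: potency is read from the fitted curve at half-maximal effect; 0% = DMSO wells and -100% = cell-free medium wells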
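HT-1080-IDH1KD cells (IDH1 knocked down), 750/well in RPMI with 5% FBS, treated with compound 48 h at 37 degrees C. Viability by CellTiter-Glo luminescence, normalised to DMSO and no-cell wells; concentration-response curves classed.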
HT1080-NT tox = kills 2HG-producing HT-1080-NT fibrosarcoma cells; HT-1080-NT fibrosarcoma viability, CellTiter-Glo ATP luminescence, 48 h; actives 1.6% (n = 360,000); AID 686970; Potency, µM (highest dose often 46.1 µM), for inactives: top-dose activity, negative = less viability, actives largely listed as cytotoxic;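 also: NT is the 2HG producing partner of a matched IDH1 knockdown line; potency is read from the fitted curve at half-maximal effect; 0% = DMSO-treated cells and -100% = media-only wells without cells; nearly all actives have a fitted effect of over 55% in size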
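HT-1080-NT; 750 cells/well; 5% FBS RPMI; 48 h compound, 37 degrees C; CellTiter-Glo luminescence; curve fitting and curve-class assignment.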
DT40 TDP1 no CPT = qHTS for Inhibitors of human tyrosyl-DNA phosphodiesterase 1 (TDP1): qHTS in cells in absence of CPT | AID 686978, 2013 | DT40 Tdp1-/- hTDP1 cells, no CPT, ATP luminescence, 48 h | actives 15% (n = 420,000) | Potency, µM (series often up to 46.2 µM), without a hit: top-dose activity change, negative = growth inhibition, usual class: inhibitors; also: potency is read from the fitted curve at half-maximal effect; nearly all actives have a fitted effect of over 55% in size
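Stably hTDP1-transfected Tdp1-null chicken DT40 cells were treated with library compounds minus camptothecin and grown for at least 48 hr at 37 °C, after which cellular ATP was quantified by luminescence.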
TDP1 cell CPT = growth inhibition of DT40 Tdp1-/-;hTDP1 cells with camptothecin (screen for TDP1 inhibitors) | AID 686979 | chicken DT40 Tdp1-/-;hTDP1 cells + 20 nM CPT, ATP luminescence, 48 h | Potency, µM (highest dose often 46.2 µM), without a hit: at the top dose activity change, negative = growth inhibition, hits mostly inhibitors | actives 12% (n = 420,000); also: potency is read from the fitted curve at half-maximal effect; nearly all actives have a fitted effect of over 55% in size
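Chicken DT40 Tdp1-/- cells stably complemented with human TDP1 were seeded at 400 cells/well in medium containing 20 nM camptothecin, exposed to pin-transferred compounds, and grown at 37 °C for at least 48 hr. Viability was read as ATP luminescence.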
IL-1B inflam inh = inhibitors of inflammasome signaling (IL-1 beta secretion); activity change, % at 57.5 µM; AID 743279; actives 4.7% (n = 360,000); THP-1 LPS/ATP IL-1B secretion, AlphaLISA, 16 h; stronger effect = lower value; in the data active = activity change below about -50%; inconclusive = mostly about -30% to -49%
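THP-1 cells pretreated 1 hr with compounds (up to 57.5 uM final), then stimulated with LPS (250 ng/mL final) plus ATP (1.25 mM final); secreted IL-1B measured by AlphaLISA after 16 hr, decreased signal indicating inhibition.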
Numbers without * were called inactive; [ ] = another dose, or the depositor's remark. Unless noted, calls follow the shape of the dose curve; as a rule, active = well fitted curve in the direction sought with a large enough effect; inconclusive = small, poorly fitted or top-dose-only effect, or another doubt; inactive = no such curve, though single readings can be large; an effect the other way counts as inactive or inconclusive. Unless noted, % is scaled to controls: 0 for no effect and ±100 for the full control effect.

Results for CN(C)CC/C=C1\c2ccccc2Sc2ccc(Cl)cc21 ?
HT1080 IDH1KD tx: inconclusive; HT1080-NT tox: 21µM*; DT40 TDP1 no CPT: 21µM*; TDP1 cell CPT: 24µM*; IL-1B inflam inh: -57*

What do the screens show for `Cc1cccc(NP(C)(=O)c2nc3c(s2)CCCC3)c1` (stereo not drawn)?
HT1080 IDH1KD tx: inconclusive; HT1080-NT tox: 15%; DT40 TDP1 no CPT: -26%; TDP1 cell CPT: -2%; IL-1B inflam inh: 13

Results for CSCCC(N=Cc1c(O)n(-c2ccc(Cl)cc2)c(=O)[nH]c1=O)C(=O)OC(C)(C)C (stereo not drawn) ?
HT1080 IDH1KD tx: 0%; HT1080-NT tox: 8%; DT40 TDP1 no CPT: 6%; TDP1 cell CPT: 2%; IL-1B inflam inh: 33

How did COc1ccc(NC(=O)C(=O)NNC(=O)C(C)Oc2ccc(Cl)cc2Cl)cc1 (stereo not drawn) do in these assays?
HT1080 IDH1KD tx: -20%; HT1080-NT tox: -10%; DT40 TDP1 no CPT: inconclusive; TDP1 cell CPT: 11%; IL-1B inflam inh: 16

Results for CCC1(c2ccccc2)C(=O)NC(=O)NC1=O ?
HT1080 IDH1KD tx: 4%; HT1080-NT tox: -22%; DT40 TDP1 no CPT: 1%; TDP1 cell CPT: 3%; IL-1B inflam inh: -26

What do the screens show for `O=S1(=O)CC2(N3CCOCC3)CCCCC21` (stereo not drawn)?
HT1080 IDH1KD tx: -1%; HT1080-NT tox: 19%; DT40 TDP1 no CPT: -14%; TDP1 cell CPT: -20%; IL-1B inflam inh: 9

Results for CCOP(=O)(OCC)C(O)c1ccccc1 (stereo not drawn) ?
HT1080 IDH1KD tx: 3%; HT1080-NT tox: 0%; DT40 TDP1 no CPT: -27%; TDP1 cell CPT: 1%; IL-1B inflam inh: 7

Results for CN(C)c1nc(OCCNC(=O)COc2ccc(Cl)cc2Cl)nc(N2CCCCC2)n1 ?
HT1080 IDH1KD tx: -4%; HT1080-NT tox: -1%[9.24 µM]; DT40 TDP1 no CPT: 12µM*; TDP1 cell CPT: 9.2µM*; IL-1B inflam inh: -19

How did NP(=O)(Oc1ccccc1)Oc1ccccc1 do in these assays?
HT1080 IDH1KD tx: 2%; HT1080-NT tox: 0%; DT40 TDP1 no CPT: 9%; TDP1 cell CPT: 17%; IL-1B inflam inh: -1

Results for CCON=O ?
DT40 TDP1 no CPT: inconclusive; TDP1 cell CPT: 0.094µM*

What do the screens show for `O/N=C/c1c[nH]c2ccccc12`?
HT1080 IDH1KD tx: -2%; HT1080-NT tox: 1%; DT40 TDP1 no CPT: -16%; TDP1 cell CPT: 20%; IL-1B inflam inh: -1

How did O=C1COc2ccc(-c3csc(=Nc4ccc(OC(F)F)cc4)n3CC3CCCO3)cc2N1 (stereo not drawn) do in these assays?
HT1080 IDH1KD tx: inconclusive; HT1080-NT tox: inconclusive; DT40 TDP1 no CPT: 16µM*; TDP1 cell CPT: inconclusive; IL-1B inflam inh: -65*

What do the screens show for `CCCC(=O)O[C@]1(C(=O)COC(=O)CC)[C@@H](C)C[C@H]2[C@@H]3CCC4=CC(=O)C=C[C@]4(C)[C@@]3(F)[C@@H](O)C[C@@]21C`?
DT40 TDP1 no CPT: 24µM*; TDP1 cell CPT: inconclusive

How did O=[N+]([O-])c1nccn1CC(O)CN1CC1 (stereo not drawn) do in these assays?
HT1080 IDH1KD tx: 14%; HT1080-NT tox: 23%; DT40 TDP1 no CPT: 10µM*; TDP1 cell CPT: 12µM*; IL-1B inflam inh: -2

How did CN1c2ccccc2C(NCCCCCCC(=O)O)c2ccc(Cl)cc2S1(=O)=O (stereo not drawn) do in these assays?
DT40 TDP1 no CPT: inconclusive; TDP1 cell CPT: 6%

How did COc1ccc(C(=O)Oc2cccc3cccnc23)cc1S(=O)(=O)N1CCOCC1 do in these assays?
HT1080 IDH1KD tx: inconclusive; HT1080-NT tox: -11%; DT40 TDP1 no CPT: 3.3µM*; TDP1 cell CPT: inconclusive; IL-1B inflam inh: -2

How did CN1CCN(Cc2ccccc2Sc2ccccc2)CC1 do in these assays?
HT1080 IDH1KD tx: -1%; HT1080-NT tox: -5%; DT40 TDP1 no CPT: inconclusive; TDP1 cell CPT: inconclusive; IL-1B inflam inh: -80*

What do the screens show for `CC1C(C)N1CC(O)Cn1ccnc1[N+](=O)[O-]` (stereo not drawn)?
HT1080 IDH1KD tx: 5%; HT1080-NT tox: 1%; DT40 TDP1 no CPT: inconclusive; TDP1 cell CPT: inconclusive; IL-1B inflam inh: -5

How did CC1COC2=C1C(=O)C(=O)c1c2ccc2c1CCCC2(C)C (stereo not drawn) do in these assays?
DT40 TDP1 no CPT: 13µM*; TDP1 cell CPT: inconclusive

Results for CN(C)c1c([N+](=O)[O-])cc(N2C(=O)C=CC2=O)cc1[N+](=O)[O-] ?
HT1080 IDH1KD tx: 0%; HT1080-NT tox: 3%; DT40 TDP1 no CPT: 1.3µM*; TDP1 cell CPT: 1.3µM*; IL-1B inflam inh: -99*

How did O=C(Oc1c(Br)cc(Br)c2cccnc12)N1CCCCC1 do in these assays?
HT1080 IDH1KD tx: -20%; HT1080-NT tox: -15%; DT40 TDP1 no CPT: inconclusive; TDP1 cell CPT: 23µM*; IL-1B inflam inh: -3

Results for Cc1ccc2c(c1)C1CN(C)CCC1N2S(=O)(=O)c1ccccc1 (stereo not drawn) ?
HT1080 IDH1KD tx: 3%; HT1080-NT tox: 14%; DT40 TDP1 no CPT: -5%; TDP1 cell CPT: -20%; IL-1B inflam inh: -2

How did O=C(Nc1ccc(Cl)cc1)N1CC1 do in these assays?
HT1080 IDH1KD tx: -6%; HT1080-NT tox: 8%; DT40 TDP1 no CPT: 15µM*; TDP1 cell CPT: 8.2µM*; IL-1B inflam inh: -5

What do the screens show for `O=[N+]([O-])c1cc(O)c(O)c([N+](=O)[O-])c1`?
HT1080 IDH1KD tx: -16%; HT1080-NT tox: -23%; DT40 TDP1 no CPT: inconclusive; TDP1 cell CPT: inconclusive; IL-1B inflam inh: 69

How did COC(=O)C(O)(c1ccc(N(C)C(=O)c2ccc(Cl)c(Cl)c2)cc1)C(F)(F)F (stereo not drawn) do in these assays?
HT1080 IDH1KD tx: -1%; HT1080-NT tox: 0%; DT40 TDP1 no CPT: inconclusive; TDP1 cell CPT: inconclusive; IL-1B inflam inh: 18

How did O=C(c1cc(-c2cccnc2)nc2ccc(Cl)cc12)N1CCC2(CC1)OCCO2 do in these assays?
HT1080 IDH1KD tx: -12%; HT1080-NT tox: -2%; DT40 TDP1 no CPT: inconclusive; TDP1 cell CPT: -6%; IL-1B inflam inh: 14

What do the screens show for `c1cc2c(cc1N1CCCCC1)C1CC2CCN1` (stereo not drawn)?
HT1080 IDH1KD tx: 1%; HT1080-NT tox: -3%; DT40 TDP1 no CPT: -28%; TDP1 cell CPT: inconclusive; IL-1B inflam inh: 3

How did COc1ccccc1CN1CCCC2(CCN(C(=O)Oc3ccccc3)CC2)C1 do in these assays?
DT40 TDP1 no CPT: -18%; TDP1 cell CPT: 9%
